Source: PubChem (The Scripps Research Institute Molecular Screening Center)
CHRM1 antagonist – blocks human M1 muscarinic receptor. P11229. 360,000 compounds, 1.3% hits. inhibition, % at 3 µM. CHO-K1 hM1, Fluo-8 calcium fluorescence, ACh EC80 antagonist;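 active = percent inhibition above its own plate's cutoff, namely the mean of that plate's compound wells plus 3 SD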;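 note: peak over basal fluorescence ratio during 140 s after agonist addition; 0% = ACh EC80 plus DMSO and 100% = DMSO alone without agonist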
Target sequence (P11229 whole entry, looked up): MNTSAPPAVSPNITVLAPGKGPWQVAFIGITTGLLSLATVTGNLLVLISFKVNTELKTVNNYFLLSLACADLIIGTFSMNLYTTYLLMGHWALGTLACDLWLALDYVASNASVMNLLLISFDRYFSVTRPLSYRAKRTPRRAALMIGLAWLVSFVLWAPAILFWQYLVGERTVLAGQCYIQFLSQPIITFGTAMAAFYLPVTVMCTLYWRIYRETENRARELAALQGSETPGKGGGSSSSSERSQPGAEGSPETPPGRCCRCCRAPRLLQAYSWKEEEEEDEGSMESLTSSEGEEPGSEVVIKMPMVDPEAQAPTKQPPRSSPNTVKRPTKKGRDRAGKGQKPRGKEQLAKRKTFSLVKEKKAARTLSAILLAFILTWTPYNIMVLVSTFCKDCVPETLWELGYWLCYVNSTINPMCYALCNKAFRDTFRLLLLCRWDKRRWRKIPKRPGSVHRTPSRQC
M1 PAM parental – counter-screen for M1 PAMs: effect in parental CHO-K1 cells; 360,000 compounds, 0.02% hits; ATP EC20, Fluo-8 calcium fluorescence; 0% at ATP EC20, 100% at ATP max; activation, % at 3 µM;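 active = activation above the run cutoff, the mean activation of all test compounds plus 3 SD, cut at about 40% in these data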;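 note: peak over basal fluorescence ratio in a 140 s read after ATP addition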
CHO-K1 Ca ag – nonselective activator or artifact in parental CHO-K1 cells. AID 602248. Fluo-8 calcium fluorescence; scaled to maximal ATP response, vehicle zero. activation, % at 3 µM. 360,000 compounds, 0.48% hits; in the data active = activation above about 15%;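 note: untransfected CHO-K1 host cells lacking M1 receptor as counterscreen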
CHO-K1 Ca antag – counter-screen for M1 antagonists: effect in parental CHO-K1 cells; ATP-induced calcium, Fluo-8 fluorescence; inhibition, % at 3 µM; 360,000 compounds, 0.6% hits;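 active = inhibition above a per-plate cutoff, the plate's mean sample inhibition plus 3 SD, cut at about 24% in these data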;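 note: 0% = DMSO plus EC80 ATP and 100% = DMSO alone without ATP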
M1 ag – activates human CHRM1 receptor. P11229. CHO-K1 hM1, Fluo-8 calcium fluorescence, agonist mode; 0% DMSO, 100% acetylcholine EC100. activation, % at 3 µM. 360,000 compounds, 0.33% hits;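 active = activation above the run's mean compound activation plus 3 SD, cut at about 16% in these data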;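 note: peak over basal fluorescence ratio within a 140 s kinetic read after compound addition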
CHRM1 PAM – human CHRM1 positive allosteric modulation. CHO-K1 hM1, Fluo-8 calcium fluorescence, ACh EC20; 0% = ACh EC20, 100% = maximal ACh. activation, % at 3 µM. 360,000 compounds, 0.088% hits; in the data active = activation above about 19%, passing the limit was not always enough
Active calls of the source: *; . = no result shown. In the library only some 2.4% were active in any assay of this set; here they are far more common.

SMILES	CHRM1 antagonist	M1 PAM parental	CHO-K1 Ca ag	CHO-K1 Ca antag	M1 ag	CHRM1 PAM
COC(=O)c1ccc(CSc2nnc(NC(=O)C3CCCO3)s2)cc1 (configuration not stated)	-12	13	1	-11	2	11
CN1CCCCCC1=Nc1ccccc1C#N	27*	17	3	-7	-6	-16
C[N+]1(CCn2ccc3ccccc32)CCCCC1	42*	-6	0	-14	-16	-38
NC(=O)c1cc(-c2ccccc2)sc1NC(=O)CN1CCCCC1	-2	-12	0	25*	-3	-6
CCOC(=O)C1CCCN(C(=O)CCCn2nnnc2CN2CCOCC2)C1 (configuration not stated)	4	11	1	-19	49*	-20
CCOc1cccc(-c2c(C(=O)N/N=C/c3sccc3C)nnn2-c2nonc2N)c1	-1	5	3	-6	1	6
COc1cccc(C(=O)C2CCCN(Cc3ccc(OC)c(Cn4cncn4)c3)C2)c1 (configuration not stated)	37*	-14	0	0	-8	-22
CCN1CCN(c2ccc(NC(=O)c3ccccc3F)cc2Cl)CC1	84*	-7	0	22	-9	-28
O=C(COCc1cc(-c2ccc3c(c2)OCO3)on1)Nc1cccnc1Cl	-13	15	1	-12	-2	6
COc1ccccc1-n1c(-c2ccccc2)c[n+]2c1CCc1ccccc1-2	59*	20	1	-2	-10	-26
COc1cc(CNCc2ccccn2)ccc1OCc1ccc(Cl)cc1Cl	22	3	0	25*	-5	-6
COc1ccc(C(CNC(=O)c2ccc3c(c2)C(=O)N(CCC(C)C)C3=O)N2CCOCC2)cc1 (configuration not stated)	-4	17	1	-11	-5	-4
C[C@@H]1CN([C@@H](C)CO)C(=O)CCCn2nncc2CO[C@H]1CN(C)S(=O)(=O)c1ccccc1C#N	-5	14	0	-7	-6	5
CCN(CC)CCOC(=O)CCc1cccc2ccccc12	11	16	1	-11	-3	-13
CCn1cc(C(=O)OC)c(=O)c2ccc(C)nc21	-11	11	-1	-11	-5	6
O=C(c1ccc(Cl)cc1)N1CCN(c2cc(=O)[nH]nc2-c2ccccc2)CC1	1	-17	0	28*	2	12
CCN1CCc2c(sc(NC(=O)Cc3ccccc3)c2C(N)=O)C1	-7	26	1	-11	-9	3
CC(=O)c1ccc(S(=O)(=O)N2CCN(CC(=O)Nc3ccccc3C(=O)NC3CC3)CC2)cc1	37*	-17	3	13	0	-16
COc1cc(OC)c(OC)cc1/C=C/C(=O)c1ccc(NS(=O)(=O)c2ccc(C)cc2)cc1	-1	11	2	2	-1	5
Cn1nc(C(F)(F)F)c(-c2cccc(C(F)(F)F)c2)c1NC(=O)Nc1ccc(F)cc1	38*	-25	15*	33*	3	-19
O=C(NS(=O)(=O)c1ccc(Cl)s1)c1ccccc1	-1	-29	0	15	-2	-3
Cn1c2[n+](c3ccc(Cl)cc3c1=O)Cc1ccccc1-2	13	5	16*	4	-3	-6
Cc1c(C(=O)N2CCCC2)sc(NC(=O)c2ccc(Cl)cc2)c1C#N	-3	-8	0	24*	-1	8
O=c1[nH]c(Cc2ccccn2)nc2scc(-c3ccc(Cl)cc3)c12	-5	23	1	-5	26*	5
O=C(NCc1ccc(Cl)cc1)c1ccc(CNc2c(N3CCCC3)c(=O)c2=O)cc1	9	11	1	-6	-4	-4
SMILES	CHRM1 antagonist	M1 PAM parental	CHO-K1 Ca ag	CHO-K1 Ca antag	M1 ag	CHRM1 PAM
Cn1c(=O)n(C)c2cc(S(=O)(=O)Nc3ccccc3O)ccc21	5	34	4	-18	-4	-1
CC(C(=O)NC(C)(C)C)N(Cc1cccs1)C(=O)CCN1CCc2ccccc21 (configuration not stated)	5	2	22*	4	-5	-3
Cn1c(N2CCN(C(=O)Nc3ccc(F)cc3)CC2)nc2ccccc21	-4	-3	1	8	-3	1
CC(C)Cn1c2c(c(O)c(C(=O)Nc3ccc(F)cc3)c1=O)CCCC2	8	-5	0	25*	0	1
C=CCn1c(COc2ccccc2)nnc1SCc1ccc(C#N)cc1	3	-3	1	0	-5	-7
O=S(=O)(c1ccccc1C(F)(F)F)N1CCN(c2ncnc3sccc23)CC1	29*	-12	17*	-2	0	-19
O=S(=O)(Nc1nc2ccccc2nc1NCc1ccco1)c1ccccc1	-4	-6	0	25*	-1	4
CCN1CCN(c2c(Cl)cccc2NC(=O)c2ccco2)CC1	-16	2	1	-12	-10	-3
CCOC(=O)c1ccc(N2Cc3ccccc3C2=N)cc1	70*	21	0	-10	-6	-21
O=C(COc1ccccc1Br)Nc1ccc(S(=O)(=O)N2CCCC2)cc1	42*	4	6	-13	-4	-29
CN(C)CCCn1c2c3ccccc3ccc2c2oc(=O)c3ccccc3c21	-8	5	2	-2	-5	2
Clc1ccc(C(c2ccccc2)N2CCNCC2)cc1 (configuration not stated)	23	18	1	-15	0	-10
CCOc1ccc(CCNC(=O)COC(=O)c2cccc(S(=O)(=O)N(C)C)c2)cc1OCC	-15	15	1	44*	-4	9
CCNc1nc(CN2CCCCC2)nc2scc(-c3ccccc3)c12	65*	9	2	8	-11	-30
COc1ccc(CCNC(=O)c2cc(-c3ccncc3)nc3c(Cl)cccc23)cc1OC	38*	-15	5	-4	-3	-12
CCn1c(=Nc2ccc(N3CCOCC3)cc2)ccc2ccccc21	10	-5	0	14	-10	-13
CCCCOCCCNc1ncnc2c1[nH]c1ccccc12	35*	-8	11	30*	4	-22
Nc1nonc1-n1nnc(C(=O)N/N=C/c2cccs2)c1-c1ccc2c(c1)OCO2	-7	20	42*	-31	43*	9
CC1(C)CC(=O)C(C=NCCN2CCNCC2)=C(O)C1	0	-1	0	12	-12	4
CC1CCC(NC(=S)NCCN(C)C)CC1 (configuration not stated)	-8	18	1	-25	-5	10
COc1ccc(Cl)cc1Cn1c(C)c(C(=O)NCc2cccc(C(F)(F)F)c2)sc1=O	-17	2	0	24*	-6	4
Nc1c(-c2ccccc2)n[nH]c1-c1ccccc1	104*	5	2	-9	-14	-37
